# In PubChem BioAssay:
# Biological target: Neurogenic locus notch homolog protein 2 (Homo sapiens) (UniProt Q04721)
# Assay: Notch2 binders on small-molecule microarrays, primary screen, biochemical, small-molecule microarray, 635 nm fluorescence, stem cell growth factors (AID 1073)
# Details: Notch2 binding, higher = more signal
# Chain of Neurogenic locus notch homolog protein 2 (Homo sapiens) (Q04721 whole entry, looked up): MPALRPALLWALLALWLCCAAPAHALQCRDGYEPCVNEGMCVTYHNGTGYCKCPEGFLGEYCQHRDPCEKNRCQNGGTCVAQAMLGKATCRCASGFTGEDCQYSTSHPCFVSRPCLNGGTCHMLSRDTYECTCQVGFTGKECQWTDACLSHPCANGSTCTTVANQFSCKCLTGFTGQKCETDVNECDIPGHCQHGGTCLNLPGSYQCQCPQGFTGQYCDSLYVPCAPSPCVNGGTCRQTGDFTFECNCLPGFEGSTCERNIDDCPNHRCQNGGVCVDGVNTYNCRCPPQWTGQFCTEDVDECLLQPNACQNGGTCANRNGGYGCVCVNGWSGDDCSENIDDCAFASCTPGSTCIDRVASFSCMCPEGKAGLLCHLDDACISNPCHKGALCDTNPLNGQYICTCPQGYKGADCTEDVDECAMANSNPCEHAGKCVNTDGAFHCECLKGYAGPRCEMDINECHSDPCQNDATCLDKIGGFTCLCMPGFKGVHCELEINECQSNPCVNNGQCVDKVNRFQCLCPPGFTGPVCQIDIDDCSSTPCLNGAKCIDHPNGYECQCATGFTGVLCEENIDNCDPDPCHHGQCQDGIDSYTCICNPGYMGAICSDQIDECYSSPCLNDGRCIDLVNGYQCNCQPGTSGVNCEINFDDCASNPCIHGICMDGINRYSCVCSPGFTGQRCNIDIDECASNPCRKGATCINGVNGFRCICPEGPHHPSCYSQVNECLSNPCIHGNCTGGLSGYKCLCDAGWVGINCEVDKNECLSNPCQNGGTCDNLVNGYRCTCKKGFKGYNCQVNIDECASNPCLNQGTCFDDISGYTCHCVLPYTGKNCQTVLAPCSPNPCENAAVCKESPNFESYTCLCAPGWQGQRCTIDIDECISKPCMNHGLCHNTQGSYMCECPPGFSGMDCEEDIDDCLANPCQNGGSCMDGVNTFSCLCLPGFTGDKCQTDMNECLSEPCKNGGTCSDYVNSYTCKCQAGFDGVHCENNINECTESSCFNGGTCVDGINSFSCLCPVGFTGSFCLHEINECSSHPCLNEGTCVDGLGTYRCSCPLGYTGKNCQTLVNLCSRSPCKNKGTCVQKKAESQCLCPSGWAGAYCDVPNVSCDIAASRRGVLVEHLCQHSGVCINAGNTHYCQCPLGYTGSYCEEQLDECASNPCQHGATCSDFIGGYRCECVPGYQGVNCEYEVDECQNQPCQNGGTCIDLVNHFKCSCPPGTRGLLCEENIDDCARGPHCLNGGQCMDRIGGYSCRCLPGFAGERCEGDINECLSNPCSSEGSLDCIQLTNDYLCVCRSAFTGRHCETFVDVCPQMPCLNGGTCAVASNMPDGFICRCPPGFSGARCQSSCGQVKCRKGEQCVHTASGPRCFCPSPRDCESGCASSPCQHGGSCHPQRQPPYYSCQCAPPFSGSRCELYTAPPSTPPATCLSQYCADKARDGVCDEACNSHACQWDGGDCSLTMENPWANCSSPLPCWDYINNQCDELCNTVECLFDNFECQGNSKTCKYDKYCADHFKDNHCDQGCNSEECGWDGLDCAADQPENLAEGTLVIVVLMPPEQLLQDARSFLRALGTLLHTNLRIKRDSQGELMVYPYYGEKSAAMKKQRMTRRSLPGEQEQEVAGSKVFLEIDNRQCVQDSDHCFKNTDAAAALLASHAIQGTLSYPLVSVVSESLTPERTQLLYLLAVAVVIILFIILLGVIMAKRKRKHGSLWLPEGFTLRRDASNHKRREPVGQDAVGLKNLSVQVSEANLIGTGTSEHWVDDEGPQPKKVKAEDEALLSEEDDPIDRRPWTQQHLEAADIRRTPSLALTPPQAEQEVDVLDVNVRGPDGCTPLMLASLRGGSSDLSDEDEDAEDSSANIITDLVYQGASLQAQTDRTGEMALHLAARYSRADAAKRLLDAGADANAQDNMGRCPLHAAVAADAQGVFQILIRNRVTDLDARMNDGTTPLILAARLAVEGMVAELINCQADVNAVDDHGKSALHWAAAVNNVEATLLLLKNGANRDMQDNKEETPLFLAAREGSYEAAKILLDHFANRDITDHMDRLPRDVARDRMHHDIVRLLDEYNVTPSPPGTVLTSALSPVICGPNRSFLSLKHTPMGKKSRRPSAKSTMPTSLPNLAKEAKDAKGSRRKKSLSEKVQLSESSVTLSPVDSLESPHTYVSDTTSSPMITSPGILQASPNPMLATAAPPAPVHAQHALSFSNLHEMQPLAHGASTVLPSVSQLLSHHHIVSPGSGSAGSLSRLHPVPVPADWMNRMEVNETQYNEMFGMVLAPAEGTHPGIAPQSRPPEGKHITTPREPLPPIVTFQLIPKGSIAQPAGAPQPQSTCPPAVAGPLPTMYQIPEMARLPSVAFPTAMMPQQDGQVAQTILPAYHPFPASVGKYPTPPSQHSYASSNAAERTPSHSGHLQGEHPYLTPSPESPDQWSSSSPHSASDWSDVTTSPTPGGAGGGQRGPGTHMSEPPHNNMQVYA
row,Structure (SMILES),composite z-score
1,O=C1C2C=CC(C(O)c3ccc([N+](=O)[O-])cc3)N(Nc3ccccc3)C2C(=O)N1c1ccccc1 (stereo not given),1.4
2,CC(=O)NCCCC[C@@H]1NC(=O)[C@H]2C[C@@H](C(=O)NCCCCCC[N+](C)(C)C)[C@@H](c3ccc(O)cc3)N2C1=O,-0.181
3,CCCC[C@H]1OB(O)C[C@H]2C1=C(COC)C[C@H]1C(=O)C=CC(=O)[C@H]12,0.861
4,C[C@@H](OCc1ccccc1)C1NC(=O)[C@@]23C(=O)N[C@@H](Cc4ccccc4)C2[C@H](C)[C@@]2(C)O[C@H]2C3/C=C/C/C=C\CNC(=O)[C@H](Cc2ccccc2)NC1=O (stereo not given in full),-0.284
5,C=CCC(OC(C)=O)[C@@H]1[C@@H](N(Cc2ccc(-c3cccc(C(F)(F)F)c3)o2)C(=O)c2cccc3ccccc23)c2cc(OCCCO)ccc2N1C(=O)c1ccc2ccccc2c1 (stereo not given in full),-0.365
6,COCCn1c(C(=O)N2CCCC2)cc2c1C[C@H]1CN(C(=O)c3ccccc3)[C@@](Cc3ccccc3)(C(=O)OC)[C@@H]21,1.11
7,C=CC[C@@]12N=C(c3ccc(OCCCO)cc3)O[C@@H]1c1ccccc1N(Cc1ccccc1)C2=O,0.552
8,C[C@]1(C(=O)NCC(F)(F)F)c2ccccc2C(=O)N(Cc2ccc(OC(F)(F)F)cc2)[C@H]1c1ccc(CO)cc1,-0.298
9,O=C1N(CCS(=O)(=O)c2ccccc2)c2ccccc2[C@@H]2OC(c3ccc(OCCCO)cc3)=N[C@]12CCS(=O)(=O)c1ccccc1,1.44
10,CN(C)CCCC[C@@H]1NC(=O)[C@@H]2C[C@H](C(=O)NCCCCCCNC(=O)CS)[C@H](c3cccc(OCCO)c3)N2C1=O,-0.453
